WRN helicase inh = inhibitors of human WRN helicase; Q14191; WRN helicase unwinding, fluorescent forked duplex, kinetic; Potency, µM (highest dose often 114 µM), usual class: inhibitors; 0.46% of 360,000 active; AID 651768; further: nearly all actives have a fitted effect of over 55% in size
Target sequence (Q14191 whole entry, looked up): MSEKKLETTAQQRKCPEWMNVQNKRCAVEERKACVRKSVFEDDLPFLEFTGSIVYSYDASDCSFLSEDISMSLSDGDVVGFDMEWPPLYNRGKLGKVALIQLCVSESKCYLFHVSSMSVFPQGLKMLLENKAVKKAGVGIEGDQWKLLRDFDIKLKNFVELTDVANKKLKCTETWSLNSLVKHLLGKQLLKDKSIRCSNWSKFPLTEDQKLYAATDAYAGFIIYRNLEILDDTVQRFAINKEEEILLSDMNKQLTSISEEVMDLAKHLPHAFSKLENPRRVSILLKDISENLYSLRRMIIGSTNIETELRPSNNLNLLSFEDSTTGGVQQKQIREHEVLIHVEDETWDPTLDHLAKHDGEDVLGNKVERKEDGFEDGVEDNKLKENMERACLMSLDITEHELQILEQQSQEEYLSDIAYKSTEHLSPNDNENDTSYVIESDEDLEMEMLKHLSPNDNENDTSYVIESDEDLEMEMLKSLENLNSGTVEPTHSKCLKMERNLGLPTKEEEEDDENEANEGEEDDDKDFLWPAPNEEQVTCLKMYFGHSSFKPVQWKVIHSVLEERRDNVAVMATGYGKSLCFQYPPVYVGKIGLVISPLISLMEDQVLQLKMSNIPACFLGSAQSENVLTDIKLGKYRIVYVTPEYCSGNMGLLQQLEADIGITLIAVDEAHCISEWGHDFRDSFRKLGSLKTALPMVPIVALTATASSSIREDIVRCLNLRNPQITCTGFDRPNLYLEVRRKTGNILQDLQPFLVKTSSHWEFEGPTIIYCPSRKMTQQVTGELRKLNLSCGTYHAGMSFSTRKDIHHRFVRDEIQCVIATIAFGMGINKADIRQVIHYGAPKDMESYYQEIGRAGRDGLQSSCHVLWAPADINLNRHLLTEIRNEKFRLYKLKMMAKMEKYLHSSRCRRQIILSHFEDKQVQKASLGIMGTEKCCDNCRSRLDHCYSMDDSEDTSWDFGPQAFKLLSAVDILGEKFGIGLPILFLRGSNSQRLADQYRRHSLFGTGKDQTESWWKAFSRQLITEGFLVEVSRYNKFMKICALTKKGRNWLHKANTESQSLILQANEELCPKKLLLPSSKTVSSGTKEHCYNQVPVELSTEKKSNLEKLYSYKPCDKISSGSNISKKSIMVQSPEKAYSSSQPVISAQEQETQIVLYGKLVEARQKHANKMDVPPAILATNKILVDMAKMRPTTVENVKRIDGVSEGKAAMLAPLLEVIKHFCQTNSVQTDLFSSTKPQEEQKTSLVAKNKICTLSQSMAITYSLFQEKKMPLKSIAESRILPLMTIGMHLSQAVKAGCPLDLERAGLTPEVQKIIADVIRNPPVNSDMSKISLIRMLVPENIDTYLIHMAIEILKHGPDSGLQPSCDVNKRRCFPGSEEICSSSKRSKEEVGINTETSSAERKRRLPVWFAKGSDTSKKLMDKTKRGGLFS
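WRN at 20 nM final was preincubated with compound for 15 min at room temperature; reaction started with 100 nM forked duplex oligonucleotide carrying fluorophore and quencher plus 2 mM ATP (final). Unwinding followed kinetically by red fluorescence (ex 525/em 598 nm).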
Pol iota inh = DNA polymerase iota (human) inhibition | Q9UNA4 | Pol iota fluorescent replication assay, 10 min | Potency, µM (series often up to 115 µM), hits mostly inhibitors | 1% of 390,000 active
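Fluorescent replication assay read twice, at 0 min and 10 min after adding 50 nM (final) substrate. Enzyme (10 nM) and compounds were first incubated 15 min at room temperature; enzyme-free buffer wells were negative controls.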
FEN1 inhibitor = blocks human flap endonuclease 1; P39748; Recombinant FEN1 flap cleavage, fluorescence, 15 min; Potency, µM (titrated, usually from 114 µM), most hits filed as inhibitors; 0.35% of 390,000 active; AID 588795; further: nearly all actives have a fitted effect of over 65% in size
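Quantitative HTS format: each compound was titrated, incubated with 10 nM nuclease for 15 min at room temperature, then challenged with flap substrate at 50 nM final. Signal change over 15 min gave concentration–effect curves.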
Pol eta inh = inhibitors of human DNA polymerase eta; recombinant Pol eta, fluorescent DNA replication assay; 1.2% of 390,000 active; AID 588591; Potency, µM (highest dose often 114 µM), most hits filed as inhibitors
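Fluorescent replication assay: 50 nM final substrate added after a 15 min room-temperature compound preincubation with 10 nM enzyme. Signal taken at 0 min and again at 10 min.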
POLK inh = inhibitors of human DNA polymerase kappa; Potency, µM (series often up to 107 µM), most hits filed as inhibitors; 0.53% of 400,000 active; Q9UBT6; AID 588579; purified Pol kappa, fluorescent DNA synthesis assay, 10 min
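50 nM final substrate added after 15 min RT preincubation of 10 nM Pol kappa with compound; fluorescence read at 0 and 10 min.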
POLB inh = blocks human DNA polymerase beta activity; P06746; Pol beta primer extension/strand displacement, fluorescence kinetic; Potency, µM (highest dose often 114 µM), hits mostly inhibitors; 1.3% of 340,000 active; AID 485314
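Kinetic readout of DNA synthesis with strand displacement by Pol beta. Compound and 10 nM enzyme sit 15 min at room temperature; 50 nM substrate starts the reaction, read immediately and at 10 min.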
Large screens that a line does not name were inactive; ! = not confirmed by another sample. The list is not random: actives were taken first. Their share in the collection is about 2.4%. The call rests on the fitted dose curve; in most records, active means well fitted curve in the direction sought with a large enough effect; inconclusive means small, poorly fitted or top-dose-only effect, or another doubt; inactive means no such curve, though single readings can be large; an effect the other way counts as inactive or inconclusive.

COc1ccc(NC(=O)c2ccc3c(SCC(=O)O)c4c(nc3c2)CCCC4)c(OC)c1	Pol iota inh 79µM, FEN1 inhibitor inconclusive, POLK inh inconclusive, POLB inh 40µM!
COc1ccc2c(c1)CCc1c-2nc2ccccc2c1N1CCOCC1	FEN1 inhibitor 50µM, POLB inh inconclusive
O=C(Nc1ccccc1F)C1CCCN(S(=O)(=O)c2ccccc2)C1 (stereo not drawn)	WRN helicase inh 79.4µM
CC(=O)c1cnc2c(-c3ccc(Cl)cc3)cnn2c1C	none
Cc1ccc(OCC(=O)N/N=C/C=C/c2ccco2)cc1	Pol iota inh 16µM, Pol eta inh 18µM, POLK inh inconclusive
CC1=NN(c2nc(N)nc(/C(C#N)=C/c3ccc([N+](=O)[O-])o3)n2)C(C)(C)C1	WRN helicase inh inconclusive, Pol iota inh inconclusive, Pol eta inh 18µM (no result: POLB inh)
O=C(O)c1[nH]c2ccccc2c1C(c1c(F)cccc1Cl)c1c(C(=O)O)[nH]c2ccccc12	none
COc1cc(/C=C2\C(=N)N3N=C(C)SC3=NC2=O)cc(Cl)c1OCCOc1ccc(NC(C)=O)cc1	Pol iota inh inconclusive, Pol eta inh 89.1µM
COc1ccc(C)cc1NC(=O)CCS(=O)(=O)c1cc2c3c(c1)CCN3C(=O)CC2	none (no result: WRN helicase inh)
Cc1cc(C)c(S(=O)(=O)/N=C2/C=C(SCC(=O)O)C(=O)c3ccccc32)cc1C	WRN helicase inh 18µM, Pol iota inh 6.3µM, FEN1 inhibitor 10µM, Pol eta inh 20µM, POLB inh inconclusive
CCn1ncc(/C=C2/SC(=S)NC2=O)c1C	none
COc1cc(/C=C2/SC(=S)N(Cc3ccccc3)C2=O)ccc1OS(C)(=O)=O	none
CC1=C([N+](=O)[O-])C(c2ccc(Cl)cc2)NC(=O)N1C (stereo not drawn)	WRN helicase inh 71µM
CN(C)Cc1ccccc1-c1nc(NC2CCNCC2)c2ccccc2n1	POLK inh 14µM (no result: WRN helicase inh, Pol iota inh, FEN1 inhibitor, Pol eta inh, POLB inh)
N/C(=C\C(=O)c1cc(Cl)ccc1O)C(Cl)(Cl)Cl	Pol iota inh inconclusive, Pol eta inh 50.1µM
CC1=C(C(=O)OCC(Cl)(Cl)Cl)N2C(=O)C(NC(=O)Cc3ccccc3)C2SC1 (stereo not drawn)	none
COc1cc(CNc2ccc(O)cc2)cc(Br)c1OCc1ccccc1F	WRN helicase inh inconclusive, Pol iota inh 28µM
O=C(Nc1ccc(N2CCOCC2)c(S(=O)(=O)Nc2ccc(Cl)cc2)c1)c1cnccn1	Pol eta inh inconclusive
CCOc1cc(N2CCOCC2)c(OCC)cc1NS(=O)(=O)c1ccc(Cl)s1	Pol iota inh 28.2µM
COC(=O)C1=CO[C@@H](O[C@H]2OC(CO)C(O)C(O)C2O)C2C1CC(O)C2C (stereo partly drawn)	none (no result: WRN helicase inh, Pol iota inh, FEN1 inhibitor, Pol eta inh, POLB inh)
CCN(CC)S(=O)(=O)c1cc(-c2nn(C)c(=O)c3ccccc23)ccc1C	Pol iota inh inconclusive, Pol eta inh inconclusive, POLB inh 45µM
CCOC(=O)CN1C(=O)S/C(=C/c2ccc(OC)c([N+](=O)[O-])c2)C1=O	none
COc1ccc(C(=O)OCC(=O)NC(C)(C)C)cc1[N+](=O)[O-]	none
NC(=O)C(CC(=O)O)NC(=O)[C@@H]1CCCCNc2c(I)cc([N+](=O)[O-])cc2C(=O)N[C@@H](CO)C(=O)NCC(=O)N1 (stereo partly drawn)	POLB inh 35µM (no result: WRN helicase inh, Pol iota inh, FEN1 inhibitor, Pol eta inh, POLK inh)
CO/N=C(/C(=O)N[C@@H]1C(=O)N2C(C(=O)O)=C(CSC(=O)c3ccco3)CSC12)c1csc(N)n1 (stereo partly drawn)	none (no result: WRN helicase inh, Pol iota inh, FEN1 inhibitor, Pol eta inh, POLB inh)
COc1cccc(Cn2c(=O)c(-c3cn(C)c4ccccc34)nc3cnc(OC)nc32)c1	none (no result: WRN helicase inh, Pol iota inh, FEN1 inhibitor, Pol eta inh, POLB inh)
COc1ccc(-c2noc(-c3ccc(N4CCC(C)CC4)c([N+](=O)[O-])c3)n2)cc1OC	POLK inh inconclusive, POLB inh 79.4µM (no result: WRN helicase inh)
COc1cc(/C=C2/C(=O)N(c3ccc(C(=O)O)cc3)N=C2C)cc(OC)c1O	Pol iota inh 1.6µM, FEN1 inhibitor inconclusive, Pol eta inh inconclusive
CCCCNC(=O)CCC(=O)NNc1nc2ccccc2c2nc(-c3ccccc3)nn12	POLB inh 89µM!
O=C1/C(=C/c2ccc(O)c(O)c2)Oc2ccccc21	POLK inh 13µM (no result: WRN helicase inh, Pol iota inh, FEN1 inhibitor, Pol eta inh, POLB inh)
CCOc1ccc(CCNC(=O)c2ccc3c(c2)c(C)c(C)n3C)cc1	none (no result: WRN helicase inh)
Cc1ccc(N=c2ssnc2Cl)cc1	WRN helicase inh 50µM, Pol iota inh inconclusive
COC(=O)c1ccc(COc2ccccc2/C=N/Nc2cccc(C(=O)O)c2)cc1	Pol iota inh inconclusive, Pol eta inh 79.4µM, POLK inh inconclusive
C=CCSc1nnc2nc3c(nn12)c1cc(C)ccc1n3CC=C	WRN helicase inh inconclusive, Pol iota inh inconclusive, Pol eta inh inconclusive, POLB inh 25µM
Cc1ccc(C(=O)O)cc1NC(=S)NC(=O)c1ccc(-c2ccc(Cl)cc2)o1	Pol eta inh 50µM
Cc1ccc2nccc(/C=C/c3ccc(N(C)C)cc3)c2c1	none (no result: WRN helicase inh, Pol eta inh, POLB inh)
CC(C)C(=O)c1cc2c(cc1NC(=O)c1ccccc1F)OCCO2	none (no result: WRN helicase inh)
CC1CC=CC2C1C(=O)N(Cc1ccccc1)C2c1ccc2ccccc2c1Br (stereo not drawn)	Pol iota inh inconclusive (no result: WRN helicase inh, Pol eta inh, POLB inh)
CCc1ccccc1NS(=O)(=O)c1ccc(NC(=O)N2CCCC2)cc1	none (no result: WRN helicase inh)
COc1ccc(NC(=O)c2ccc3c(SCC(=O)O)c4c(nc3c2)CCCC4)cc1Cl	none (no result: WRN helicase inh, Pol iota inh, FEN1 inhibitor, Pol eta inh, POLK inh)
CCC(=O)NCCc1c[nH]c2ccccc12	none
O=[N+]([O-])c1ccccc1-c1ccc(/C=N/n2cnnc2)o1	none
CC(NC(=O)c1cccc(NC(=O)c2nsc3ccccc23)c1)c1ccccc1 (stereo not drawn)	Pol iota inh inconclusive (no result: WRN helicase inh)
COc1cc2c(NC3CCN(C)CC3)nc(N3CCCN(C)CC3)nc2cc1OCC1CCCCN1 (stereo not drawn)	Pol iota inh inconclusive, FEN1 inhibitor 20µM, POLK inh inconclusive (no result: WRN helicase inh, Pol eta inh, POLB inh)

Assay outcomes from PubChem.
